# Most compounds without a hit are left out; they make up all but 8% or so of the library.
# ELG1 repair inh – ELG1-dependent DNA repair inhibition | Potency, µM (series often up to 46.1 µM), most hits filed as inhibitors | HEK293T ELG1-luciferase reporter, luminescence, 16 h; DNA damage induced by 5-fluorouridine | 330,000 compounds, 2.3% hits; further: nearly all actives have a fitted effect of over 55% in size
#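 Luminescence from the luciferase reporter, measured 30 min after ONE-Glo reagent at room temperature, was the read-out. Beforehand, 2,000 cells per well were exposed for 16 hr at 37 °C to 5-fluorouridine together with compound or vehicle.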
# VP16 counter – inhibits Gal4-VP16 luciferase reporter, ROR gamma counter-screen. Potency, µM (doses to about 53.6 µM), hits mostly inhibitors. Drosophila S2 Gal4-VP16 UAS-luciferase, luminescence, 20 h. AID 2546. 310,000 compounds, 3.5% hits;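 further: Gal4-VP16 expression switched on by copper sulfate through the metallothionein promoter; nearly all actives have a fitted effect of over 50% in size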
# Coupling enz – counter-screen for Giardia aldolase inhibitors: coupling enzyme system | coupling enzyme system counterscreen, AmpLite Red fluorescence | activity change, negative = inhibition, % at 58.2 µM, hits read low | 290,000 compounds, 0.67% hits; in the data active means activity change below about -30%
#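 Coupling enzymes only (glyceraldehyde-3-phosphate) + compound, at 57.5 uM final, 10 min RT; add substrate/coupling/AmpLite Red mix, 20 min RT; fluorescence ex 525/em 598 nm. Actives flag coupling-system interference.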
# TSHR antagonist – blocks TSH signaling through the human TSH receptor | P16473 | TSHR-expressing cells, TSH-stimulated cAMP HTRF, 2 h; active compounds read low | activity change, negative = inhibition, % at 11.5 µM | 330,000 compounds, 0.2% hits | AID 504810;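 active means activity change below a set negative limit, meaning inhibition stronger than a set level, cut at about -70% in these data; inconclusive means activity change between two set negative limits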
# Target sequence (P16473 whole entry, looked up): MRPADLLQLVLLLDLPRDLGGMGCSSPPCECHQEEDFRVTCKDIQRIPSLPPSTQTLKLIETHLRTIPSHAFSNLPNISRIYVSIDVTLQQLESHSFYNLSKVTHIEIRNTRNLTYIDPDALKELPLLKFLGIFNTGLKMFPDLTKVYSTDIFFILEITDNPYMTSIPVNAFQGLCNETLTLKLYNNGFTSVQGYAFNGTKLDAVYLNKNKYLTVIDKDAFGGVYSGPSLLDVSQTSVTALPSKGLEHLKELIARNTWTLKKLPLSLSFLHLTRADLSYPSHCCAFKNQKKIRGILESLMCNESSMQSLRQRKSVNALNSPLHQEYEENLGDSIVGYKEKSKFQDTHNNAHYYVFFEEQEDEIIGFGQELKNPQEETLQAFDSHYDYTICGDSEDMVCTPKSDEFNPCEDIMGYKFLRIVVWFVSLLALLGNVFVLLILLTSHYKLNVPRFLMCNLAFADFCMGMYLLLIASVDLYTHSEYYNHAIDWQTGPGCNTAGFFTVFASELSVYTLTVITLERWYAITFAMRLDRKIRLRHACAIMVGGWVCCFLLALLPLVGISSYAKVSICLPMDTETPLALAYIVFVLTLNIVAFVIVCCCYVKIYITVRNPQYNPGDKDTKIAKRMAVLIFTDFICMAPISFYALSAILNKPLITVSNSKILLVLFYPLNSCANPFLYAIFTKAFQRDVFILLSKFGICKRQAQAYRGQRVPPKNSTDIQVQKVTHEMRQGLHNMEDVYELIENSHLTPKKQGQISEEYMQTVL
#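 Competitive HTRF cAMP read-out (cryptate anti-cAMP antibody, cAMP-d2; 30 min, room temperature) in freshly harvested TSHR cells. Compounds added before TSH at EC80 (4nM final), followed by 2 hours' incubation at 37 deg C.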
# RORg inh – inhibitors of mouse ROR gamma transcriptional activity. 310,000 compounds, 5.4% hits. Drosophila S2 Gal4-RORgamma UAS-luciferase reporter, 20 h. P51450. Potency, µM (top dose mostly 53.6 µM), actives largely listed as inhibitors; further: nearly all actives have a fitted effect of over 60% in size
#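 Schneider cells (Drosophila), stable Gal4 DBD–ROR gamma + UAS-luc; 1 hr cmpd preincubation; Cu2+ induction 700 uM final; 20 hr ambient; luminescence.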
# Hits are given with their value; n = inactive; u = inconclusive; x = no result given; [ ] = dose if it differs, or a comment. Unless noted, the call rests on the fitted dose curve; in most records, active means well fitted curve in the direction sought with a large enough effect; inconclusive means small, poorly fitted or top-dose-only effect, or another doubt; inactive means no such curve, though single readings can be large; an effect the other way counts as inactive or inconclusive.
SMILES,ELG1 repair inh,VP16 counter,Coupling enz,TSHR antagonist,RORg inh
C/C(Cc1ccccc1)=N\NC(=O)c1ccc(F)cc1,n,u,n,n,n
CCOC(=O)c1cccc(COC(=O)c2cccc(-c3nnc(-c4ccccc4)o3)c2)c1,u,n,n,n,n
COc1cc(O)c(NC(C)=O)c2nonc12,n,n,-54.1,n,n
NC(N)=NCCC[C@H](NC(=O)[C@H](Cc1ccccc1)NC(=O)[C@@H]1CCCN1C(=O)[C@H](CO)NC(=O)[C@H](Cc1ccccc1)NC(=O)CNC(=O)[C@@H]1CCCN1C(=O)[C@@H]1CCCN1C(=O)[C@@H](N)CCCN=C(N)N)C(=O)O,x,n,n,x,n
COC(=O)c1ccccc1NC(=O)C1CC(c2ccccc2O)=NO1 (stereo unspecified),u,u,n,n,13µM
CC(C)C[C@H](NC(=O)[C@H](CC(C)C)NC(=O)[C@@H](Cc1c[nH]c2ccccc12)NC(=O)[C@H](Cc1ccccc1)NC(=O)[C@@H](Cc1c[nH]c2ccccc12)NC(=O)[C@H](CCC(N)=O)NC(=O)[C@H](CCC(N)=O)NC(=O)[C@@H]1CCCN1C(=O)[C@H](CCCCN)NC(=O)[C@@H]1CCCN1C(=O)[C@@H](CCCNC(=N)N)NC(=O)[C@@H]1CCCN1C(=O)CNC(=O)[C@H](CC(C)C)NC(=O)[C@H](CC(C)C)NC(=O)[C@H](Cc1ccc(O)cc1)NC(=O)CNC(=O)[C@H](C)NC(=O)[C@H](CO)NC(=O)[C@H](CC(N)=O)NC(=O)[C@H](CC(C)C)NC(=O)[C@@H](NC(=O)[C@H](Cc1c[nH]c2ccccc12)NC(=O)CN)[C@@H](C)O)C(N)=O,x,n,n,x,n
COc1ccc(NC2=NC(=S)N(c3ccc(C)cc3)C23CCCCC3)cc1,n,n,n,n,0.56µM
O=C(C1=C(O)C(=O)N(CC2CCCO2)C1c1ccccc1F)c1ccco1 (stereo unspecified),n,n,n,n,n
O=C(NCCCc1ccccc1)c1ccc(CS(=O)Cc2ccccc2Cl)o1 (stereo unspecified),u,n,n,n,n
Cc1ccc(/C=N/NC(=O)c2cccc(NC(=O)c3ccccc3Cl)c2)o1,n,n,n,n,n
O=C(CNC(=O)c1ccccc1Br)N/N=C/c1cc(Br)ccc1O,u,5µM,n,n,2.2µM
CCOC(=O)c1c(NC(=O)COc2ccc3ccc(=O)oc3c2)sc(C(=O)N(C)C)c1C,n,n,x,n,n
O=C(N/N=C/c1ccco1)C1CC1(c1ccccc1)c1ccccc1 (stereo unspecified),n,u,n,n,0.35µM
CCOc1cccc(C(=O)Nc2cccc(-c3nnc(-c4ccccc4)o3)c2)c1,9.2µM,n,n,n,n
COc1ccc(NC(=S)N(CCc2nc3cc(C)c(C)cc3[nH]2)Cc2cccnc2)cc1,16.4µM,u,n,n,n
Fc1ccc2[nH]c3c(NCCN4CCOCC4)ncnc3c2c1,u,13µM,n,n,u
CC(=O)Nc1ccc(NC(=O)CSc2nc3ccccc3o2)cc1,u,n,n,n,n
Cc1cccc(N2CCN(C(=O)c3ccccc3OCc3c(C)noc3C)CC2)c1C,n,x,x,x,x
CC1=NN(C(N)=S)C(=O)C1N=Nc1ccc(C)c(Br)c1 (stereo unspecified),u,2.8µM,n,n,0.71µM
O=C(COC(=O)CNC(=O)c1ccc(Cl)cc1Cl)NC1CCCCCCC1,n,x,x,n,x
COc1cccc(C(=O)NC(=S)NCc2ccco2)c1,u,u,n,n,14µM
O=C(Nc1ccc(N2CCCCCC2)cc1)c1ccccc1Cl,u,n,n,n,n
COc1ccc(NC(=O)c2cc(S(=O)(=O)N3CCCCC3)ccc2N2CCCCC2)cn1,n,n,-35,n,n
O=C(CSc1nc(=O)n(Cc2ccccn2)c2c1CCC2)Nc1ccc(F)cc1F,n,x,x,n,x
Cc1c(Cl)cccc1NC(=S)NCCc1ccc(Cl)cc1,n,3.2µM,n,n,5.6µM
SMILES,ELG1 repair inh,VP16 counter,Coupling enz,TSHR antagonist,RORg inh
Cn1c(CNC(=O)CCNC(=O)c2cccc(F)c2)cc(=O)n(C)c1=O,n,n,x,n,n
C=C(CC1([C@@H](NP(=O)(c2ccccc2)c2ccccc2)[C@H]2C[C@@H]2CCN(C(=O)OCC)S(=O)(=O)c2ccc(C)cc2)CC1)c1ccccc1,x,n,n,x,n
COc1ccc(CNc2nc(-c3ccccc3CN(C)C)nc3ccccc23)c(OC)c1,x,u,n,x,12.6µM
CC(C)c1nc(N2CCN(C(=O)c3ccco3)CC2)c2c3c(sc2n1)CCCC3,u,n,n,n,n
C=CCn1c(SCC(=O)Nc2ccc(F)cc2F)nnc1-c1cnccn1,u,n,x,n,n
C=CCC[C@@H](Cc1ccc(F)cc1)C(=O)OC[C@@H](NC(=O)[C@@H](CC=C)CC(=O)N(CCO)Cc1ccccc1)c1ccccc1,21µM,x,x,n,x
Cc1ccc(C(C(=O)NCc2ccco2)N(C(=O)CNC(=O)c2cccs2)c2c(C)cccc2C)cc1 (stereo unspecified),n,16µM,n,n,u
COc1ccc2c(c1)-c1c(ssc1=S)C(C)(C)N2S(=O)(=O)c1ccc(C)cc1,n,n,n,n,8.9µM
COc1cccc2c1C(=O)c1c(O)c3c(c(O)c1C2=O)C[C@@](O)(C(=O)CO)C[C@@H]3O[C@@H]1C[C@H](N)[C@H](O)[C@H](C)O1,x,7.9µM,n,x,11µM
COc1ccc(/C=C/C(=O)NC2CC3CCC2C3)cc1 (stereo unspecified),u,n,n,n,n
CC(=O)c1cccc(NC(=S)NC2CC2)c1,n,n,n,n,n
O=C1C2CC=CCC2C(=O)N1c1ccc(N2CCN(c3ccccn3)CC2)c([N+](=O)[O-])c1 (stereo unspecified),u,4.5µM,n,n,n
CC(=O)Nc1ccc(S(=O)(=O)N2CCc3nc(-c4ccccc4)c4c(c3C2)CO[C@@H](C)C4)cc1,x,x,n,x,x
CCCCOc1ccccc1C(=O)NNC(=S)NC(=O)c1ccccc1[N+](=O)[O-],n,u,n,n,14µM
COc1ccc(/C=N/NC(=O)c2ccc3c(c2)OCO3)cc1,u,n,n,n,n
COC(=O)c1sc(N)c(C(=O)OC)c1COC(=O)c1c(C)noc1C,u,n,n,n,n
CCc1c(C)nc2ncnn2c1NCCc1ccc(Cl)cc1,u,11.2µM,n,n,u
COc1cc(NS(=O)(=O)c2ccc(NC(=S)NC(=O)c3cccs3)cc2)nc(OC)n1,n,n,n,n,n
C/C(=N\NC(=S)NCc1ccccc1)c1ccccc1,u,3.55µM,n,n,3.55µM
COc1ccc(CNC(=O)CCS(=O)(=O)c2ccc3c(c2)NC(=O)CS3)cc1,n,n,n,n,n
Cc1c(-c2ccccc2)sc2nc[nH]c(=S)c12,n,1µM,n,n,0.5µM
Cc1ccc(NS(=O)(=O)c2ccc(NC(=O)C(C)Sc3ccc(Cl)cc3)cc2)c(C)c1 (stereo unspecified),20.6µM,u,n,n,u
Cc1oc(-c2ccc3c(c2)OCCO3)cc1C(=O)NCC(=O)O,u,u,n,n,7.08µM
COc1ccccc1N=NC1C(=O)N(C(N)=S)N=C1C (stereo unspecified),n,3.2µM,n,n,u
CCOC(=O)C1=C(c2ccccc2)c2ccccc2N(S(=O)(=O)C(F)(F)F)C1C(=O)OCC (stereo unspecified),16.4µM,x,x,n,x
SMILES,ELG1 repair inh,VP16 counter,Coupling enz,TSHR antagonist,RORg inh
COCC(=O)N(CCc1ccccc1)Cc1cc2cc(C)ccc2nc1Cl,n,n,n,n,n
C[C@@H]1/C=C\CC(=O)OC[C@H](C)C(=O)N[C@@H](C)C(=O)OC1,x,n[10 µM],n,x,n[10 µM]
CN([C@@H](Cc1ccc(OS(=O)(=O)c2cccc3cnccc23)cc1)C(=O)N1CCN(c2ccccc2)CC1)S(=O)(=O)c1cccc2cnccc12,9.2µM,n,n,n,u
Cc1cccc(-c2nc(Nc3ccc(N4CCOCC4)cc3)c3ccccc3n2)c1,23.1µM,n,n,n,u
OC[C@@H]1[C@@H](c2ccc(F)cc2)C(c2ccc(F)cc2)=NN1c1ccccc1,x,n,n,x,n
NC(=S)N/N=C/c1ccc2c(c1)OCCO2,u,u,n,n,11µM
CC[C@H](C)[C@H](NC(=O)CNC(=O)[C@H](CCCNC(=N)N)NC(=O)CNC(=O)[C@@H](NC(=O)[C@H](Cc1ccc(O)cc1)NC(=O)[C@H](Cc1c[nH]c2ccccc12)NC(=O)[C@H](C)NC(=O)[C@@H]1CCCN1C(=O)[C@H](CC(N)=O)NC(=O)[C@@H](NC(=O)[C@H](CC(=O)O)NC(=O)[C@@H]1CCCN1C(=O)[C@@H](N)[C@@H](C)O)[C@@H](C)CC)[C@@H](C)O)C(=O)N[C@@H](CCCNC(=N)N)C(=O)N1CCC[C@H]1C(=O)N[C@H](C(=O)NCC(=O)N[C@@H](CCCNC(=N)N)C(=O)N[C@@H](Cc1ccccc1)C(N)=O)C(C)C,x,n,n,x,n
CCC(C(=O)Nc1ccncc1)c1ccccc1 (stereo unspecified),n,12.6µM,n,n,u
